The text below walks through data of ChEMBL document CHEMBL1201862, “PubChem BioAssay data set” (2004).

Hit rate of the full screen: of about 400,000 compounds, about 2,100 (0.53%) were called active. Not shown: some 14% with an inconclusive outcome. No rule for the calls is given here. Only a selection was taken, and actives are over-represented in it overall.

For this test, the target named is Ataxin-2 (Homo sapiens) (UniProt Q99700). As to the kind of experiment: qHTS for Inhibitors of ATXN expression. Format: functional.
Ataxin-2 (Homo sapiens), sequence (Q99700 whole entry): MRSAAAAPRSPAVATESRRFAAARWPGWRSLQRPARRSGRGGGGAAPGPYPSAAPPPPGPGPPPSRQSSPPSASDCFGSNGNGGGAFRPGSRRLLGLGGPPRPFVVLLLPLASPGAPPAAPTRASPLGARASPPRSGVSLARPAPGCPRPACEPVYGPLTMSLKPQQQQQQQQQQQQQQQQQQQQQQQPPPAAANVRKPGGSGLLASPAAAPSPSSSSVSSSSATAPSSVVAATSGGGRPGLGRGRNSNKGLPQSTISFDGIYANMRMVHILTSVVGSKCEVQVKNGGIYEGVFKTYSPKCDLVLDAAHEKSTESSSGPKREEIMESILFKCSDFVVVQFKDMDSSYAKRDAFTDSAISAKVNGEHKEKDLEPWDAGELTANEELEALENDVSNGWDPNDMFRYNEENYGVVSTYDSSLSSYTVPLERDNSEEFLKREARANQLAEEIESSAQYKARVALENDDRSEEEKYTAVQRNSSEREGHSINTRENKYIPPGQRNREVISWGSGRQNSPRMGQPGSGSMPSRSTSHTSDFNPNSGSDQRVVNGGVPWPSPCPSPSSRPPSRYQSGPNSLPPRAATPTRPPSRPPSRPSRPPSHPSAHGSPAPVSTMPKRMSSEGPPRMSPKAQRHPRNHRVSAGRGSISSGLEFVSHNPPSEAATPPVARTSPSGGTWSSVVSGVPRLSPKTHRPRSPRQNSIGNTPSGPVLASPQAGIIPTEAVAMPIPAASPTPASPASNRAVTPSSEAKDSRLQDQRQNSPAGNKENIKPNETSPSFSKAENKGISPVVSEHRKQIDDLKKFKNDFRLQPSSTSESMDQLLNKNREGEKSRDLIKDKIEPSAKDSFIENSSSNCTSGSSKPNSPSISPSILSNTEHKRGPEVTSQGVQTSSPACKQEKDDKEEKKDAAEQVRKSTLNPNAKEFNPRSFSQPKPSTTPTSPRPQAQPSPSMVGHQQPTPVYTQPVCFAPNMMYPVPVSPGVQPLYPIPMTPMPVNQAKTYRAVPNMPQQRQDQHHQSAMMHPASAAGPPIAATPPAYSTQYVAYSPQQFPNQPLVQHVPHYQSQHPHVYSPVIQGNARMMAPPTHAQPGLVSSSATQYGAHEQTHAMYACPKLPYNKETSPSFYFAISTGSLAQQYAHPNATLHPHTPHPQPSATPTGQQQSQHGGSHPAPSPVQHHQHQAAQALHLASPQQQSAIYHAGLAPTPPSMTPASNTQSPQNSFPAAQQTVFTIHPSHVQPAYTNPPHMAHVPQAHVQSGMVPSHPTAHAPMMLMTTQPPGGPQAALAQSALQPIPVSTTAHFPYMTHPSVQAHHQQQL
As for `O=c1c(O)c(-c2ccccc2)oc2ccccc12`, the Potency result is “inactive”.
Next, `Cc1cc(OC(C)C(=O)NC2CC(C)(C)NC(C)(C)C2)c2c(C)c(C)c(=O)oc2c1` (configuration not stated): “inactive”; `Cc1cc(F)ccc1S(=O)(=O)Nc1ccc2c(c1)CCCN2C(=O)c1cccs1`: 39.8 µM (active); `CC(C)c1ccc(Nc2c(-c3ccccc3O)nc3cnccn23)cc1`: 39.8 µM (active).
To `CCOC(=O)C[n+]1ccc2c([nH]c3ccccc32)c1C` belongs “inactive”; to `CSc1ccc(/C=C/c2ccc3cccc(O)c3n2)cc1`, “inactive”.
With `CCC1(C)Cc2ccccc2-c2ncnc(O)c21` (configuration not stated), the Potency result is “inactive”.
As for `Cc1ccc2[nH]c(/C(C#N)=C\c3ccc([N+](=O)[O-])o3)nc2c1`, the Potency is 8.91 µM (active).
To `CCN(CC)C(=O)[C@H]1CC(CC(=O)NCc2cccc(C(F)(F)F)c2)C(=O)N2CCc3c([nH]c4ccccc34)[C@]12C` (some centres not stated) belongs 22.4 µM (active); to `O=C(Nc1ccc([N+](=O)[O-])cc1)Nc1ccc(OC(F)F)c(Cl)c1`, 35.5 µM (active).
On to `CC(=O)Nc1ccc(N/C=C(\C=O)c2nc3ccccc3o2)cc1`, for which the Potency result was “inactive”.
`O=S(=O)(CCSc1ccccn1)c1nc2ccccc2s1`: the Potency was 22.4 µM (active).
With `Cc1ccc(CSc2nc3ccccc3c(=O)n2C)cc1`, the Potency result is “inactive”.
To `C/C(CC(=O)NCc1ccco1)=N\NC(=O)Cc1ccc(-c2ccccc2)cc1` belongs “inactive”.
For `CCCCCCn1c(SCCOC)nc2c1c(=O)[nH]c(=O)n2C`, the Potency result was “inactive”.
Next, `CCCCCC(=O)N1C[C@@H](n2cc(COC(=O)c3ccccc3)nn2)[C@H](O)C[C@@H]1c1ccc(Cl)cc1`: 31.6 µM (active); `Oc1nc(-c2ccccn2)nc2sc(-c3ccccc3)cc12`: “inactive”.
To `O=C(CNCCC1=CCCCC1)Nc1ccc(N2CCCCCC2)cc1` belongs 25.1 µM (active); to `CCc1nc2c(OCc3ccc(Cl)cc3Cl)cccn2c1N(C)C(C)=O`, 31.6 µM (active).
Next, `Cc1ccc(S(=O)(=O)NCCCCCC(=O)NCCc2ccccc2)cc1`: “inactive”; `CC(=O)N1Cc2cc(C(=O)NCc3cccc(F)c3)nc(-c3cccc(C4=CCCCC4)c3)c2[C@H]1CCO`: 35.5 µM (active); `Cc1ccc(NC(=O)C2CCN(C(=O)c3ccco3)CC2)cc1`: “inactive”.
For the compound `O=C(/C=C/c1ccc([N+](=O)[O-])cc1)c1ccccc(=O)c1O`, the Potency is 13.4 µM (active).
Next, `CCCN(CCC)CC(O)Cn1cc(/C=C/C(=O)c2ccc(OCC)cc2)c2ccccc21` (configuration not stated): “inactive”.
For the compound `Cc1ccccc1/C=C/c1cccc[n+]1C`, the Potency entry was “inactive”.
With `COc1ccc(C2C3=C(CCCC3=O)N(CC(=O)O)C3=C2C(=O)CCC3)cc1Cl`, the Potency result is “inactive”.
Regarding `Cc1c(CC(=O)NCC(=O)O)c(=O)oc2cc3oc4c(c3cc12)CCCC4`, the Potency entry is “inactive”.
`COc1cccc(C(=O)Nc2cccc(-c3ccc(N4CCOCC4)nn3)c2)c1OC`: the Potency entry was “inactive”.
As to `O=C(O)/C=C/c1cn(Cc2ccccc2)nc1-c1cccs1`, the Potency entry was “inactive”.
To `CCCCc1cc(=O)oc2c(CN(C)C)c(O)ccc12` belongs “inactive”.
`c1ccc(N=NC2=NN(c3ccccc3)CS2)cc1`: the Potency is 7.08 µM (active).
Next, `Cc1ccc(NC(=O)N(CCC#N)Cc2ccccc2)cc1`: “inactive”; `CCN(CC)CC(=O)Nc1sc(C)c(C)c1C(=O)c1ccc(C)cc1`: “inactive”; `CCCn1c(=O)n(CC(=O)NCC2CCCO2)c(=O)c2c3c(sc21)COC(C)(C)C3` (configuration not stated): “inactive”.
Next, `CS(=O)(=O)c1sc2nc(-c3ccccc3)cc(-c3ccccc3)c2c1N`: “inactive”.
Regarding `COc1ccc(OC)c(/C=C/C(=O)N(C)CC(=O)Nc2cc(C)ccc2C)c1`, the Potency entry was “inactive”.
As for `CC(=O)c1ccc(NS(=O)(=O)c2ccc3c(c2)N(C(C)=O)CCO3)cc1`, the Potency result is “inactive”.
To `Cc1ccc(Cc2cnc(NC(=O)/C(C#N)=C/c3ccc(-c4ccc([N+](=O)[O-])cc4)o3)s2)cc1` belongs 22.4 µM (active); to `O=C(CSc1cn(CCNC(=O)c2cccc(C(F)(F)F)c2)c2ccccc12)Nc1ccc2c(c1)OCCO2`, 35.5 µM (active); to `O=C(Nc1ccc(F)cc1)c1nc(S(=O)(=O)Cc2ccccc2)ncc1Cl`, 25.1 µM (active).
Turning to `CCOc1ccc(CNC(=O)Nc2ccccc2)cc1`, the Potency entry was “inactive”.
To `Cc1ccc(S(=O)(=O)N2CCN(C(S)=NCc3ccc4c(c3)OCO4)CC2)cc1` belongs “inactive”; to `CC(C)C[C@@H](COCc1cccc(Cl)c1)N1CCN(C(=O)c2ccc(C(F)(F)F)cc2)CCC1=O`, 22.4 µM (active).
`N#CCC(=O)Nc1ccc(C(=O)NNC(=O)c2ccccc2-n2cccc2)cc1`: the Potency result was “inactive”.
On to `Cc1ccc(NC(=O)CNc2ccccc2CN(C)C2CCCCC2)cc1`, for which the Potency result was “inactive”.
To `COc1cc(NC(=O)c2cc(Cl)ccc2Cl)ccc1NC(=O)c1cc2ccccc2o1` belongs 22.4 µM (active); to `CCN(CC)c1ccc(/C=N/NC(=S)NCc2ccc(OC)cc2)cc1`, “inactive”.
To `Nc1nc(N)c2ncc(C(=O)CCc3ccccc3)nc2n1` belongs “inactive”.
To `CC(C(=O)N1CCCCCC1)c1ccc([N+](=O)[O-])cc1` (configuration not stated) belongs “inactive”; to `Cc1cc(NC(=O)CN(C)S(=O)(=O)c2ccc3c(c2)CCCC(=O)N3)ccc1Br`, 31.6 µM (active).
`CS(=O)(=O)c1ccc(C(=O)NCCN2C(=O)S/C(=C\c3cccnc3)C2=O)cc1[N+](=O)[O-]`: the Potency was 11.2 µM (active).
Next, `C(=C\c1ccco1)/C1=NN(c2ccccc2)C(c2ccco2)C1` (configuration not stated): “inactive”; `CS(=O)(=O)c1ccc(C(=O)NNC(=O)c2ccccc2-n2cccc2)cc1`: “inactive”; `COCOc1ccc(/C=C2/Oc3cc(OCOC)cc(OCOC)c3C2=O)c(OCOC)c1`: “inactive”.
To `CC(C)=CCc1c(-c2ccc(O)cc2O)oc2cc3c(c(O)c2c1=O)C=CC(C)(C)O3` belongs 39.8 µM (active).
For `Cc1ccc(OCC(=O)Nc2ccc(Cl)cc2)c(-n2nc3ccccc3n2)c1`, the Potency was 39.8 µM (active).
On to `COc1ccc(N2CCN(CC(=O)NC(=O)NC(C)(C)C)CC2)cc1`, for which the Potency entry is “inactive”.
For `COc1cccc(-c2sc3ccccc3c2-c2ccc(OCCN(C)C)cc2)c1`, the Potency is 28.2 µM (active).
Next, `COC(=O)c1cccc(OCCCN2CCC(C(O)(c3ccccc3)c3ccccc3)CC2)c1`: 35.5 µM (active).
To `CCOc1ccccc1CNS(=O)(=O)c1c[nH]cn1` belongs “inactive”; to `CCN1CCN(C(c2ccc(C(F)(F)F)cc2)c2ccc3cccnc3c2O)CC1` (configuration not stated), “inactive”; to `CN(C)C(CNc1ccc(S(C)(=O)=O)cc1[N+](=O)[O-])c1ccccc1` (configuration not stated), “inactive”.
To `COc1cc(CNC(C)(C)CO)cc(Br)c1OCc1ccccc1` belongs “inactive”; to `CS(=O)(=O)c1nc(-c2ccccc2)cc(-c2ccccc2)c1C#N`, 31.6 µM (active).
On to `COc1cccc(/C=N/NC(=O)NC2CCCCC2)c1O`, for which the Potency entry was “inactive”.
For `O=C(Oc1c(-c2ccco2)oc2ccccc2c1=O)c1cccnc1`, the Potency result is “inactive”.
For the compound `COc1ccc2c(c1)CCC1=C2N=C(S)NC1c1ccc(N(C)C)cc1` (configuration not stated), the Potency entry is “inactive”.
`COc1ccccc1Cc1c(C2CCCCC2)nc2ccc(Br)cn12`: the Potency was 17.8 µM (active).
Take `C=CCn1c(SCC(=O)NC2CCCCC2)nc2ccccc2c1=O`: the Potency result was “inactive”.
On to `COc1cccc2cc(C(=O)C3=C(O)C(=O)N(CCN(C)C)C3c3ccc(Cl)cc3)oc12` (configuration not stated), for which the Potency result is “inactive”.
For `COCCCNC(=O)c1ccc2c3c(onc13)-c1ccccc1C2=O`, the Potency was 29.9 µM (active).
As for `O=C(CN1C(=O)/C(=C/c2ccccc2F)Oc2ccccc21)N1CCN(c2ccccn2)CC1`, the Potency result is “inactive”.
Next, `O=C(C=P(c1ccccc1)(c1ccccc1)c1ccccc1)c1ccccc1-c1ccccc1C(=O)C=P(c1ccccc1)(c1ccccc1)c1ccccc1`: 20 µM (active); `Cc1nc2nc(-c3ccc(F)cc3)cn2nc1C`: “inactive”; `CNC(=S)N/N=C(\C)c1ccc2c(c1)OCO2`: 44.7 µM (active).
To `Cc1cc(C)c(S(=O)(=O)Nc2cc(SCC(=O)O)c(O)c3ccccc23)cc1C` belongs 20 µM (active).
Next, `O=C(NCCOc1ccccc1Cl)C(=O)c1c[nH]c2ccccc12`: “inactive”; `COc1ccc(C(=O)Nc2nc3n(n2)C(c2ccc(F)cc2)C=C(c2ccc(Cl)cc2)N3)cc1` (configuration not stated): “inactive”; `COc1ccc(C2=CC(c3cccc(OC)c3)n3nnnc3N2)cc1` (configuration not stated): “inactive”.
As to `O=c1c2ccccc2n(CC(O)CN2CCCCC2)c2ccccc12` (configuration not stated), the Potency result is “inactive”.
Next, `CC(=O)Nc1ccc(NS(=O)(=O)c2cc(-c3cnc(C4CC4)o3)ccc2C)cc1`: “inactive”; `COC(=O)[C@]12CCCCC=C1N(CCC1=CCCCC1)C(=O)[C@H](CC(=O)NCCc1ccccc1OC)C2`: 39.8 µM (active).
Next, `COc1cc(CNCCCN2CCOCC2)cc(Br)c1OCc1ccc(Cl)cc1`: 33.6 µM (active); `CC(C)N1CCc2c(sc(NC(=O)c3cc(-c4cccs4)nc4ccccc34)c2C(N)=O)C1`: 33.6 µM (active).
Take `CN(C(=O)COC(=O)c1ccc([N+](=O)[O-])cc1N)c1ccccc1`: the Potency entry was “inactive”.
To `Cc1ccc(NC(=O)CSCC(=O)OCc2cc(=O)oc3cc(O)ccc23)c(C)c1` belongs “inactive”; to `CCc1cc(=O)oc2c(C)c3c(cc12)CN(CCc1ccccc1OC)CO3`, “inactive”.
In the case of `Cc1[nH]c2ccccc2c1C(=O)CSc1ccc(Cl)cc1`, the Potency result was “inactive”.
Next, `CCCCC(NC(=O)Cc1c(C)c2cc3c4c(oc3cc2oc1=O)CCCC4)C(=O)O` (configuration not stated): “inactive”; `CC(=O)OCCn1c2nc(=O)[nH]c(=O)c-2nc2cc(C)c(C)cc21`: “inactive”.
Next, `CCN1CCN(Cc2c(O)ccc3cc(-c4ccc(OC)cc4)c(=O)oc23)CC1`: “inactive”; `CCOC(=O)Cc1c(C)c2ccc(N(CC)CC)cc2oc1=O`: “inactive”.
